# Laboratory results taken from the antibiotic and cytotoxicity screens of Wong et al. (2023).
# About 1,500 (3.8%) of roughly 39,000 compounds were called active. The full list was thinned out, with actives kept by preference.
# Test system: HSkMC (human skeletal muscle cells)
# Assay: cytotoxicity call (relative viability < 0.9)
# Settings: 10 µM
row,SMILES,cytotoxicity call
1,C[C@@H]1CN([C@@H](C)CO)C(=O)c2cc(NS(=O)(=O)c3ccc(Cl)cc3)ccc2O[C@@H](C)CCCCO[C@H]1CN(C)CC1CCCCC1,inactive
2,O=C1[C@@H]2[C@H](C(=O)N1c1ccccc1)C13COC[C@H](c4ccccc4)N1C(=O)C2(C(=O)NCc1ccccc1)O3 (stereo not given in full),inactive
3,Cc1ccc(S(=O)(=O)Nc2ccc3c(c2)CC(=O)N([C@@H](C)CO)C[C@H](C)[C@H](CN(C)Cc2ccc(C(F)(F)F)cc2)O3)cc1,active
4,C[C@@H]1CCCCO[C@@H](CN(C)C(=O)c2ccccc2)[C@@H](C)CN([C@@H](C)CO)C(=O)c2cc(NC(=O)Nc3ccccc3)ccc2O1,inactive
5,Cc1noc(C)c1NC(=O)Nc1ccc2c(c1)CC(=O)N([C@@H](C)CO)C[C@@H](C)[C@@H](CN(C)Cc1ccc(Oc3ccccc3)cc1)O2,inactive
6,C[C@@H]1CCCCO[C@@H](CN(C)Cc2ccc(Cl)c(Cl)c2)[C@H](C)CN([C@H](C)CO)C(=O)c2cc(NC(=O)Nc3ccc4c(c3)OCO4)ccc2O1,inactive
7,CNC(=O)CN1CCO[C@H]2CN(C(=O)c3cnccn3)C[C@@H]21,inactive
8,CCOC(=O)c1cc2c(c(-c3cccc(-c4cccc(F)c4)c3)n1)[C@H](CCO)N(S(=O)C(C)(C)C)C2 (stereo not given in full),inactive
9,C[C@H](CO)N1C[C@H](C)[C@H](CN(C)C(=O)Nc2ccc(C(F)(F)F)cc2)Oc2c(NS(=O)(=O)c3ccc(Cl)cc3)cccc2C1=O,active
10,C[C@@H]1CCCCO[C@H](CN(C)C(=O)Cc2ccccc2)[C@@H](C)CN([C@H](C)CO)C(=O)c2cc(NC(=O)C3CCCCC3)ccc2O1,inactive
11,C[C@H]1CCCCO[C@H](CN(C)C(=O)Nc2ccc(F)cc2)[C@@H](C)CN([C@@H](C)CO)C(=O)c2cc(NC(=O)CCC(F)(F)F)ccc2O1,inactive
12,CC(C)CC#Cc1ccc2c(c1)O[C@H](CN(C)C(=O)c1ccncc1)[C@@H](C)CN([C@H](C)CO)S2(=O)=O,inactive
13,C[C@@H]1CN([C@H](C)CO)C(=O)Cc2cc(NS(=O)(=O)c3cn(C)cn3)ccc2O[C@@H]1CN(C)C(=O)Nc1ccc(F)cc1,inactive
14,C[C@H]1CN([C@@H](C)CO)C(=O)c2cc(NC(=O)Nc3cccc4ccccc34)ccc2O[C@@H]1CN(C)C(=O)NC1CCCCC1,inactive
15,CCc1c(C)c2cc3c(-c4ccccc4)coc3cc2oc1=O,inactive
16,c1ccc(CCN2CCNCC2)nc1,inactive
17,C[C@@H]1CN([C@H](C)CO)C(=O)Cc2cc(NC(=O)Nc3ccc(F)cc3)ccc2O[C@H]1CN(C)Cc1ccc(C(F)(F)F)cc1,active
18,C[C@H](CO)N1C[C@H](C)[C@H](CN(C)S(=O)(=O)c2ccc(Cl)cc2)Oc2ccc(NC(=O)CCCN(C)C)cc2CC1=O,inactive
19,O=C(N[C@@H]1CC=CC[C@H](CC(=O)N(CCO)Cc2ccccc2)C(=O)N[C@@H](Cc2ccccc2)COC1=O)OCC1c2ccccc2-c2ccccc21,inactive
20,CC(C)(C)S(=O)N1Cc2cc(C(=O)NCc3ccc(Oc4ccccc4)cc3)nc(-c3cccc(C#CCC4CCCC4)c3)c2[C@@H]1CCO (stereo not given in full),active
21,C[C@@H]1CN([C@@H](C)CO)C(=O)c2cc(NC(=O)Nc3cccc4ccccc34)ccc2O[C@H]1CN(C)Cc1ccc(C(F)(F)F)cc1,inactive
22,COCC(=O)Nc1ccc2c(c1)C(=O)N(C)[C@@H]1CC[C@@H](CC(=O)NCc3ccc(OC)cc3)O[C@@H]1CO2,inactive

row,SMILES,cytotoxicity call
1,C[C@@H](NC(=O)N(C)C[C@H]1OCc2ccccc2-c2c(n(C)c3ccccc23)C(=O)N([C@@H](C)CO)C[C@@H]1C)c1ccccc1,inactive
2,CO[C@@H]1CN(C)C(=O)c2ccc(NS(=O)(=O)c3cccc(C)c3)cc2OC[C@@H](C)N(Cc2cc(F)ccc2F)C[C@H]1C,inactive
3,C[C@H]1CN([C@@H](C)CO)C(=O)c2cc(NS(C)(=O)=O)ccc2O[C@H]1CN(C)Cc1ccc2c(c1)OCO2,inactive
4,C[C@H]1CCCCO[C@H](CN(C)C(=O)Nc2cccc3ccccc23)[C@@H](C)CN([C@@H](C)CO)C(=O)c2cc(NS(=O)(=O)c3cn(C)cn3)ccc2O1,inactive
5,C[C@@H]1CN([C@H](C)CO)C(=O)c2cccc(NC(=O)C3CCOCC3)c2O[C@@H]1CN(C)C(=O)NC1CCCCC1,inactive
6,Nc1ccc2cc3ccc(N)cc3nc2c1.O=S(=O)(O)O,active
7,C[C@@H]1CCCCO[C@@H](CN(C)C(=O)Nc2cccc3ccccc23)[C@@H](C)CN([C@@H](C)CO)C(=O)c2cc(NS(=O)(=O)c3ccc(Cl)cc3)ccc2O1,inactive
8,C=CC(=O)NS(=O)(=O)c1ccccc1,inactive
9,C[C@@H]1CCCCO[C@@H](CN(C)C(=O)Nc2ccccc2)[C@@H](C)CN([C@@H](C)CO)C(=O)c2cc(NC(=O)Nc3cccc4ccccc34)ccc2O1,inactive
10,C[C@@H]1CN([C@H](C)CO)C(=O)Cc2cc(NS(=O)(=O)c3ccc(F)cc3)ccc2O[C@@H]1CN(C)Cc1ccc(Cl)c(Cl)c1,active
11,COc1cccc2c1C(=O)c1c(O)c3c(c(O)c1C2=O)CC(O)(C(C)=O)CC3OC1CC(N)C(O)C(C)O1.Cl (stereo not given),inactive
12,O=C1N(Cc2ccccc2)Cc2ccccc2C[C@]12N=C(c1ccc(OCCCO)cc1)O[C@@H]2c1ccccc1,inactive
13,O=C(C[C@H]1CC[C@H](NS(=O)(=O)c2ccc(F)cc2)[C@H](CO)O1)N1CCC(Cc2ccccc2)CC1,inactive
14,CCOC(=O)[C@@](C)(N)Cc1ccc(O)c(O)c1,active
15,C[C@H](CO)N1C[C@H](C)[C@H](CN(C)S(C)(=O)=O)OCCCC[C@H](C)Oc2ccc(NC(=O)CCCN(C)C)cc2C1=O,inactive
16,Cc1ccc(S(=O)(=O)N(C)C[C@@H]2Oc3ccc(NC(=O)Nc4ccc(C(F)(F)F)cc4)cc3CC(=O)N([C@H](C)CO)C[C@H]2C)cc1,inactive
17,Cc1noc(C)c1NC(=O)N(C)C[C@H]1Oc2ccc(NS(=O)(=O)c3cccs3)cc2CC(=O)N([C@@H](C)CO)C[C@H]1C,inactive
18,Cc1noc(C)c1S(=O)(=O)N(C)C[C@H]1Oc2ccc(NC(=O)Nc3ccc4c(c3)OCO4)cc2CC(=O)N([C@H](C)CO)C[C@@H]1C,inactive
19,CC(C)/C(=N/O)c1ccccc1,inactive
20,C[C@H](CO)N1C[C@H](C)[C@@H](CN(C)Cc2ccc(Oc3ccccc3)cc2)Oc2c(NC(=O)Cc3ccccc3)cccc2C1=O,inactive
21,C[C@H]1CN([C@@H](C)CO)C(=O)CCCn2cc(nn2)CO[C@@H]1CN(C)Cc1cccc2c1OCCCO2,inactive
22,C[C@@H]1CN([C@H](C)CO)C(=O)c2cc(C#Cc3ccccc3F)cnc2O[C@@H]1CN(C)C(=O)Cc1ccncc1,inactive

row,SMILES,cytotoxicity call
1,C[C@@H]1CN([C@H](C)CO)C(=O)c2cc(NC(=O)Nc3ccc(C(F)(F)F)cc3)ccc2O[C@@H](C)CCCCO[C@@H]1CN(C)Cc1ccc(C(F)(F)F)cc1,active
2,C[C@@H]1CN([C@H](C)CO)C(=O)c2cc(C#CC3(O)CCCC3)cnc2O[C@H]1CN(C)C(=O)Cc1ccccc1,inactive
3,Cc1noc(C)c1NC(=O)Nc1ccc2c(c1)C(=O)N([C@@H](C)CO)C[C@H](C)[C@H](CN(C)C(=O)Nc1ccccc1)OCCCC[C@H](C)O2,inactive
4,Cc1nnnn1CC(=O)Nc1ccc(F)cc1,inactive
5,C[C@H]1CN([C@@H](C)CO)S(=O)(=O)c2ccc(C#CC3CCCC3)cc2O[C@H]1CN(C)C(=O)Cc1ccncc1,inactive
6,CC(=O)N1[C@H](CNC(=O)CN2CCOCC2)[C@@H](c2ccccc2)[C@@H]1CO,inactive
7,CC(C)C[C@@H]1NC(=O)[C@@H](C(C)C)NC(=O)[C@@H]2CCCN2C(=O)[C@@H](CC(=O)O)NC(=O)[C@@H](Cc2c[nH]c3ccccc23)NC1=O,inactive
8,CNc1ccc(-c2nc(N3CCOCC3)c3sc(CN(C)c4ncc(C(=O)NO)cn4)cc3n2)cn1,active
9,COc1ccc(NC(=O)Nc2ccc3c(c2)CC(=O)N([C@H](C)CO)C[C@@H](C)[C@H](CN(C)C(=O)Nc2cccc4ccccc24)O3)cc1,inactive
10,Cc1cccc(S(=O)(=O)N2C[C@H](O)COC[C@H]3O[C@H](CC(=O)NCc4ccncn4)CC[C@@H]32)c1,inactive
11,NC1CCN(C(=O)N2CCCC2)CC1,inactive
12,CCC[C@@H](O)C#Cc1cnc2c(c1)C(=O)N([C@H](C)CO)C[C@H](C)[C@H](CN(C)Cc1ccc3c(c1)OCO3)O2,inactive
13,COC(=O)c1cccnc1,inactive
14,C[C@@H]1CN([C@@H](C)CO)C(=O)c2cc(NC(=O)C3CCCCC3)ccc2O[C@@H]1CN(C)Cc1ccc(-c2ccccc2)cc1,active
15,C[C@@H]1CN([C@@H](C)CO)C(=O)c2cccc(NC(=O)Nc3ccc4c(c3)OCO4)c2O[C@H]1CN(C)Cc1ccc(C(F)(F)F)cc1,active
16,COc1cccc(S(=O)(=O)N(C)C[C@H]2Oc3cc(Br)ccc3S(=O)(=O)N([C@@H](C)CO)C[C@H]2C)c1,inactive
17,CCC(=O)Nc1nc2[nH]c(COC)cc(=O)n2n1,inactive
18,COc1ccc(S(=O)(=O)Nc2ccc3c(c2)C(=O)N([C@H](C)CO)C[C@@H](C)[C@H](CN(C)Cc2ccc(C(F)(F)F)cc2)OCCCC[C@@H](C)O3)cc1,inactive
19,COC1C=COC2(C)Oc3c(C)c(O)c4c(O)c(c(C=NN5CCN(C)CC5)c(O)c4c3C2=O)NC(=O)C(C)=CC=CC(C)C(O)C(C)C(O)C(C)C(OC(C)=O)C1C (stereo not given),inactive
20,COc1ccc(-c2ccc3c(c2)O[C@H](CN(C)CC2CCOCC2)[C@@H](C)CN([C@@H](C)CO)S3(=O)=O)cc1,inactive
21,Cn1cc(N2C[C@]3(CNCCOC3)OCC2=O)cn1,inactive
